The values that follow come from PubChem BioAssay AID1259415 (National Center for Advancing Translational Sciences (NCATS), 2018).

About 18,000 (4.4%) of roughly 410,000 compounds were called active. About 7% were inconclusive and are not listed. This is one part of a sample in which actives are shown more often than they occur. Unmarked numbers belong to inactive results. No stated cut-off is given here; in the data, active means activity change below about -60%; inconclusive means no clear call, values can overlap the other calls; inactive means above about -39%.
On the % scale 0 is the no-effect control and ±100 the full control effect.

This experiment is described as follows: qHTS Assay for inhibitors of the human cytomegalovirus (HCMV). Particulars: HFF cells, HCMV-luciferase reporter, 72 h; at 57.5 µM; stronger effect = lower value. In outline:
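HFF cells seeded 16 h at 37C, treated with compounds, infected with luciferase-reporter HCMV at MOI 1 PFU/cell; luciferase read at 72 h post infection, normalized to buffer-only and Salinomycin controls.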
Turning to `COc1ccc(-c2nn3c(-c4ccc(OC)cc4)nnc3c3ccccc23)cc1`, the activity change, negative = inhibition was 7.26%.

For `CCc1cccc(NC(=O)Cn2nc(CC)n3c(cc4cc(C)ccc43)c2=O)c1`, the activity change, negative = inhibition was 18.4%.

Take `Cn1c(=O)c2c(nc(NCc3ccccc3)n2CC(N)=O)n(C)c1=O`: the activity change, negative = inhibition is -13.4%.

Take `COc1cccc(-c2cc3nc(NCc4ccccc4OC)n(C)c(=O)c3s2)c1`: the activity change, negative = inhibition is -13.2%.

For the compound `CCCN(CCC)CCCNC(=O)Cn1ncc2c3ccccc3n(Cc3ccccc3)c2c1=O`, the activity change, negative = inhibition is -11.9%.

With `CCn1cc(C(=O)OCC(=O)Nc2cccc(C)c2)c(=O)c2ccc(C)nc21`, the activity change, negative = inhibition was 37.7%.

Consider `CN(c1ccccc1)S(=O)(=O)c1cccc(C(=O)NNC(=O)c2ccncc2)c1`, for which the activity change, negative = inhibition was -31.6%.

In the case of `CCOCCCNC(=O)c1ccc2nc(CCc3ccccc3)oc2c1`, the activity change, negative = inhibition is 18.3%.

As to `CC(=O)Nc1ccc(C(=O)Nc2cccc(S(=O)(=O)NC3=NCCC3)c2)cc1`, the activity change, negative = inhibition is -22.7%.

Turning to `COC(=O)c1cc2n(n1)CCCNC2=O`, the activity change, negative = inhibition was 14.4%.

Consider `O=C(NCCCO)C(=O)Nc1c2c(nn1-c1ccc(F)cc1)CSC2`, for which the activity change, negative = inhibition is -5.08%.

Take `O=c1c2ccccc2nc2n1C(CSCc1cccc(C(F)(F)F)c1)CS2` (stereo not drawn): the activity change, negative = inhibition is -67.5% (active).

Regarding `CC(Cc1ccccc1)NCCC(c1ccccc1)c1ccccc1` (stereo not drawn), the activity change, negative = inhibition is -91.4% (active).

Take `CCC(=O)c1ccc(OCC(O)CN2C(=O)NC(C)(C)C2=O)cc1` (stereo not drawn): the activity change, negative = inhibition was -18.3%.

On to `COc1ccccc1N1CCN(c2ncnc3onc(-c4ccc(F)cc4)c23)CC1`, for which the activity change, negative = inhibition was -11.8%.

`O=S(=O)(NCCc1ccc(F)cc1)c1cccc2cccnc12`: the activity change, negative = inhibition is -31.1%.

Take `Cc1ccc(C(C(=O)NCC2CCCO2)N(C(=O)c2snc(C(N)=O)c2N)c2ccc(C(C)C)cc2)o1` (stereo not drawn): the activity change, negative = inhibition is -9.39%.

On to `OC(c1ccccc1)c1nc(-c2cnc3ccccc3c2)cs1` (stereo not drawn), for which the activity change, negative = inhibition is 184%.

On to `COc1ccc(-n2ccnc(NCCc3ccc(Cl)cc3)c2=O)cc1OC`, for which the activity change, negative = inhibition was -27.6%.

`CCOc1ccc(N2C(=O)CN(c3cccc4ccccc34)C2=S)cc1`: the activity change, negative = inhibition was 28.1%.

With `Oc1ccc(-c2nc3ccc(Cl)cn3c2Nc2ccc3c(c2)OCO3)cc1`, the activity change, negative = inhibition is 12.9%.

On to `CCCCCn1c(=O)[nH]c2cc(C(=O)Nc3cc(C)cc(C)c3)ccc2c1=O`, for which the activity change, negative = inhibition is -0.639%.

On to `O=S(=O)(c1ccc(Br)cc1)c1nnn2c1nc(NC1CCCCCC1)c1sccc12`, for which the activity change, negative = inhibition is -2.26%.

For `COc1ccc(-c2nonc2NC(=O)c2oc3ccc(F)cc3c2C)cc1OC`, the activity change, negative = inhibition is -12.8%.

With `O=C(/C=C/c1ccccc1)Nc1cc(-c2nc3cc(Cl)ccc3o2)ccc1Cl`, the activity change, negative = inhibition was 88.6%.

As for `CC1=C(C)CC(C(=O)NNC(=O)c2csc3c2CCC(C(C)(C)C)C3)C(C(=O)O)C1` (stereo not drawn), the activity change, negative = inhibition was 35%.

As to `COc1ccccc1N1CCN(C2C(=O)c3ccccc3N2C(C)=O)CC1` (stereo not drawn), the activity change, negative = inhibition is 0%.

On to `CCOC(=O)C1CCN(C(=O)CSc2c3c(nc4ccc(Cl)cc24)CCCC3)CC1`, for which the activity change, negative = inhibition was 92.3%.

`COc1ccccc1C(=O)NCCn1cc(SCc2ccccc2Cl)c2ccccc21`: the activity change, negative = inhibition was 20.2%.

On to `CCCOc1ccccc1C1CC(=O)Nc2cc3c(cc21)OCO3` (stereo not drawn), for which the activity change, negative = inhibition was -61.8% (active).

For `CC1=C[C@H]2Cc3cc(C)cc(C)c3S(=O)(=O)[C@@H]2C=C1`, the activity change, negative = inhibition was -67.4% (active).

Regarding `COc1ccc2c(Cl)c(-c3nnco3)sc2c1`, the activity change, negative = inhibition is -7.84%.

`Cn1nnc2c(N3CCN(c4ccccc4)CC3)ncnc21`: the activity change, negative = inhibition was -1.12%.

Turning to `Cc1ccc(C(=O)N/N=C\c2cc(Br)c(Br)o2)cn1`, the activity change, negative = inhibition is -32.6%.

Consider `O=C(CSc1nccn1Cc1ccc(F)cc1)NCc1ccccc1`, for which the activity change, negative = inhibition was -14.9%.

`CCc1c(C)sc(NC(=O)C2c3ccccc3Oc3ccccc32)c1C(=O)OC(C)C`: the activity change, negative = inhibition was 23.5%.

Take `COC(=O)c1ccc(NC(=O)c2cnn(-c3ccc(Cl)cc3)c2C2CCN(C(=O)OC(C)(C)C)CC2)cc1`: the activity change, negative = inhibition was 0% (active).

Turning to `CCOc1ccccc1NC(=O)CCn1cnnn1`, the activity change, negative = inhibition is -4.13%.

As for `CCc1ccc(NC(=O)c2cc(S(=O)(=O)N3CCCC(C)C3)cn2C)cc1` (stereo not drawn), the activity change, negative = inhibition is -13.1%.

Take `Cc1[nH]n(-c2ccccc2)c(=O)c1/C=N/NC(=O)c1ccoc1C`: the activity change, negative = inhibition was -99.7% (active).

On to `COc1ccc(NC(=O)C2CCC(CNS(=O)(=O)c3csc(C(N)=O)c3)CC2)cc1OC` (stereo not drawn), for which the activity change, negative = inhibition was -65.3% (active).

Take `CN(C(=O)c1ccc2c(c1)N(Cc1cccc(Cl)c1)C(=O)c1ccccc1S2=O)C1CCCCC1` (stereo not drawn): the activity change, negative = inhibition was -63.4% (active).

As for `COc1ccc(S(=O)(=O)N(C)CC(=O)Nc2ccc3c(c2)OCCO3)cc1OC`, the activity change, negative = inhibition is 51.4%.

Turning to `CCOc1ccc(NC(=O)Cn2c(C)ccc(C#N)c2=O)cc1`, the activity change, negative = inhibition is -3.22%.

`CC(C)(C)c1ccc(C(=O)N2CCC(c3nc(-c4ccc(S(=O)(=O)N5CCCC5)cc4)no3)CC2)cc1`: the activity change, negative = inhibition was -35.7%.

`CC(C)(C)OC(=O)N1CCC(c2c(C(=O)N3CCN(c4cccc(Cl)c4)CC3)cnn2-c2cccc(Cl)c2)CC1`: the activity change, negative = inhibition is 26.6%.

With `COc1ccccc1CNc1nc2ccc(Cl)cc2n2cnnc12`, the activity change, negative = inhibition was 25.8%.

As for `COc1ccc(C(=O)COC(=O)CCCC(=O)Nc2cc(C(F)(F)F)ccc2Cl)cc1`, the activity change, negative = inhibition was -1.47%.

For `CC[C@H](C)C(=O)N[C@H]1CCCN1C(=O)/C=C/c1ccccc1`, the activity change, negative = inhibition is -28.4%.

In the case of `CCC(=O)NC(Nc1cc(C)ccn1)(C(F)(F)F)C(F)(F)F`, the activity change, negative = inhibition was 27.3%.

For the compound `CCCCCCCC(=O)NC(Nc1ccccc1OC)C(Cl)(Cl)Cl` (stereo not drawn), the activity change, negative = inhibition was -23.2%.

As to `Cc1cc(C(=O)CSc2nc(N)cc(=O)[nH]2)c(C)n1-c1cccc(F)c1`, the activity change, negative = inhibition is -80.8% (active).

As to `CCOC(=O)c1cc(NC(=O)c2ccc(F)cc2)c(=O)n2c1oc1ccccc12`, the activity change, negative = inhibition was -11.8%.

`CCOc1ccc(NC(=O)Cn2c(=O)n(CCCC(=O)NCc3ccc4c(c3)OCO4)c(=O)c3ccccc32)cc1`: the activity change, negative = inhibition was 22.9%.

In the case of `CCCOc1cccc(C(=O)NCCCNC(=O)c2cccnc2)c1`, the activity change, negative = inhibition was -8.85%.

As for `Oc1cccc(/C=N/Nc2ccc(Cl)nn2)c1O`, the activity change, negative = inhibition is -95.1% (active).

Regarding `CN(Cc1ccccc1)c1ncnc2onc(-c3ccc(F)cc3)c12`, the activity change, negative = inhibition was -33.7%.

Take `COc1cc2[nH]c(=O)n(Cc3ccc(C(=O)NCc4ccc(C)cc4)cc3)c(=O)c2cc1OC`: the activity change, negative = inhibition was -0.48%.

As for `Cc1ccc(N2CC(C(=O)Nc3ccc(N(C)C)cc3)CC2=O)cc1Cl` (stereo not drawn), the activity change, negative = inhibition was 1.89%.

For `O=C(N/N=C/C=C/c1ccccc1)C1CC1(c1ccccc1)c1ccccc1` (stereo not drawn), the activity change, negative = inhibition was -22.7%.

Regarding `Cc1cc(S(=O)(=O)N2CCOCC2)ccc1OCC(=O)N1CCOCC1`, the activity change, negative = inhibition was -17.6%.

For the compound `COc1cc(/C=C/C(=O)O)cc(S(=O)(=O)Nc2ccccc2SC)c1OC`, the activity change, negative = inhibition is -14.9%.

`O=C(COc1ccccc1Cl)Nc1ccccc1C(=O)NC1CC1`: the activity change, negative = inhibition is -2.06%.

On to `O=C(O)c1c(CNCc2cccc(F)c2)c2ccccc2n1Cc1ccccc1`, for which the activity change, negative = inhibition is 8.63%.

`COc1ccccc1CNC(=O)C(Cc1ccccc1)NS(=O)(=O)c1ccc2c(c1)oc(=O)n2C` (stereo not drawn): the activity change, negative = inhibition was 5.72%.

In the case of `COc1ccc(C(=O)Nc2cccc(C(=O)OCc3cc(=O)n4c5c(sc4n3)CCCC5)c2)cc1`, the activity change, negative = inhibition is -36%.

As for `CC(=O)Nc1ccc(-c2csc(NC(=O)Nc3ccccc3)n2)cc1`, the activity change, negative = inhibition is -99.1% (active).

For `N#C/C(=C(/O)COC(=O)COc1ccc(Cl)cc1)c1nc2ccccc2[nH]1`, the activity change, negative = inhibition was -101% (active).

For `N#Cc1nc(COc2ccc(-c3ccccc3)cc2)oc1NCc1cccnc1`, the activity change, negative = inhibition is -63.4% (active).

With `CC(C)c1ccc(OCC(=O)N(Cc2ccc(N(C)C)cc2)C2CCS(=O)(=O)C2)cc1` (stereo not drawn), the activity change, negative = inhibition was 7.29%.

As for `CCc1cccc(CC)c1NC(=O)Cn1c(=O)c(-c2cc(C)ccc2NC(C)=O)nc2ccccc21`, the activity change, negative = inhibition was -4.17%.

Regarding `COC(=O)c1ccccc1NC(=O)Cn1c(=O)n(-c2cccc(C(F)(F)F)c2)c(=O)c2c(C)c(C)sc21`, the activity change, negative = inhibition is -21.9%.

For `Cc1cccn2c(=O)c(C(=O)NC(C)c3ccccc3)cnc12` (stereo not drawn), the activity change, negative = inhibition was -18.5%.

On to `CCc1ccc(N(CC)C(=O)CCn2cnc3onc(-c4ccc(F)cc4)c3c2=O)cc1`, for which the activity change, negative = inhibition is 4.29%.

Consider `O=C(NNS(=O)(=O)c1ccc(Cl)cc1)C1CCN(Cc2ccccc2)CC1`, for which the activity change, negative = inhibition was 14.7%.

For the compound `CCOc1cc(C(=O)N2CCc3cc(OC)c(OC)cc3C2)ccc1OC(F)F`, the activity change, negative = inhibition is -71.6% (active).

For the compound `COc1cc(Cn2c3ccc(NC(=O)CC(C)c4ccccc4)cc3c(=O)n2C)ccc1F` (stereo not drawn), the activity change, negative = inhibition is -10.4%.

Turning to `Cc1c(S(=O)(=O)NC(C)c2ccccc2)c(=O)n(C)c(=O)n1C` (stereo not drawn), the activity change, negative = inhibition is -5.67%.

On to `CC1=C(C(=O)OC(C)(C)C)C(c2ccc(Br)cc2)NC(=O)N1CCCC(=O)O` (stereo not drawn), for which the activity change, negative = inhibition was -18.5%.

Turning to `O=C(CCCN1C(=O)/C(=C/c2cccs2)SC1=S)Nc1ccc(O)cc1`, the activity change, negative = inhibition was -92.8% (active).

Turning to `CCOC(=O)[C@]12Cc3cc(OC)ccc3[C@H]1N(C(C)C)C(=O)c1ccccc12`, the activity change, negative = inhibition is -109% (active).

As for `Cc1nc2c(-c3ccc(F)cc3)c(C)nn2c(C)c1CCC(=O)NCc1ccco1`, the activity change, negative = inhibition was -13.3%.

In the case of `Cc1ccc(OCC(=O)OCc2cc(=O)n3nc(C4CC4)sc3n2)cc1C`, the activity change, negative = inhibition is -1.4%.

Consider `COc1cccc(C(O)Cc2nc3ccccc3n2C)c1OC` (stereo not drawn), for which the activity change, negative = inhibition was 34.8%.

On to `COc1ccc(S[C@]2(c3nc(C)no3)CC(=O)N(C(=O)C3CC3)[C@@H]2c2ccc(OC)cc2)cc1`, for which the activity change, negative = inhibition is -16.8%.

Take `CC(=O)Nc1cccc(NC(=O)CSc2nccn2Cc2ccc3c(c2)OCO3)c1`: the activity change, negative = inhibition is -12.3%.

Turning to `CC(=O)Nc1cc(-c2cccc(CO)c2)cn2c(-c3cccc(C(F)(F)F)c3)cnc12`, the activity change, negative = inhibition is 71.5%.

Regarding `CCc1cc2c(cc3c(=O)n(CC(=O)N4CCN(c5cc(Cl)ccc5C)CC4)nc(CC)n32)s1`, the activity change, negative = inhibition was 12.7%.
